We go through 14 molecules from ChEMBL document CHEMBL2218924, “A broad activity screen in support of a chemogenomic map for kinase signalling research and drug discovery” (Biochem J, 2013).

As a reminder, the residual activity is the signal under treatment as a percentage of the control signal.

The structures appear in SMILES notation.

The target in test [1] is T1, Phosphorylase b kinase gamma catalytic chain, liver/testis isoform (Homo sapiens) (UniProt P15735).
T1 sequence (whole entry): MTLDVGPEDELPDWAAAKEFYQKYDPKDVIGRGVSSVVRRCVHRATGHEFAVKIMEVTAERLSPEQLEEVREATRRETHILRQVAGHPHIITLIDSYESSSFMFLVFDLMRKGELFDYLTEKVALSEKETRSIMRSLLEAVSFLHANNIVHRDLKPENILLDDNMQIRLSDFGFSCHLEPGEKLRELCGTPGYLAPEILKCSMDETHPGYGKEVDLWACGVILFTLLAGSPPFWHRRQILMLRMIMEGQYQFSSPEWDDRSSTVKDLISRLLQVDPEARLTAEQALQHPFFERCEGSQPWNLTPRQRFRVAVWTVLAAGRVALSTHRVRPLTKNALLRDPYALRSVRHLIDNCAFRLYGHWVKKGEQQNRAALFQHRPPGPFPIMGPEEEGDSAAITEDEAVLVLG
As to conditions: at 1 µM; call rule not given here.

Test [2] has as its target T1, Phosphorylase b kinase gamma catalytic chain, liver/testis isoform (Homo sapiens). Particulars: at 10 µM.
For test [3], the target named is Serine/threonine-protein kinase pim-1 (Homo sapiens) (UniProt P11309). As to conditions: at 1 µM.
For test [4] the target is unchanged. As to conditions: at 10 µM.
Test [5] has as its target Serine/threonine-protein kinase pim-2 (Homo sapiens) (UniProt Q9P1W9). Particulars: at 1 µM.
Test [6] deals with Receptor-interacting serine/threonine-protein kinase 2 (Homo sapiens) (UniProt O43353). Particulars: at 1 µM.
Test [7] shares this target. As to conditions: at 10 µM.
The target of test [8] is Rho-associated protein kinase 1 (Homo sapiens) (UniProt Q13464). Particulars: at 1 µM.
Test [9] shares this target. As to conditions: at 10 µM.
Test [10] addresses Serine/threonine-protein kinase pim-3 (Homo sapiens) (UniProt Q86V86). As to conditions: at 10 µM.
Test [11] concerns the target Serine/threonine-protein kinase PLK1 (Homo sapiens) (UniProt P53350). As to conditions: at 10 µM.
Test [12] deals with T2, cAMP-dependent protein kinase catalytic subunit PRKX (Homo sapiens) (UniProt P51817).
T2 sequence (whole entry): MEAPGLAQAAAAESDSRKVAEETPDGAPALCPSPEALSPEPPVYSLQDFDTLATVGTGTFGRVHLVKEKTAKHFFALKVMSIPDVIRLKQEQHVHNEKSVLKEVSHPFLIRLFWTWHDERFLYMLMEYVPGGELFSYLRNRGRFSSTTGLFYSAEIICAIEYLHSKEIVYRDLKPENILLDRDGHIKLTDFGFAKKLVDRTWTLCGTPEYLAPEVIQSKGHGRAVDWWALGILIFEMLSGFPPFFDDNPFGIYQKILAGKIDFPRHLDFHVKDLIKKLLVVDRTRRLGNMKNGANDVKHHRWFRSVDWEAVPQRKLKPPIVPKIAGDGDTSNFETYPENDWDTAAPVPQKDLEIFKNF
As to conditions: at 1 µM.

The target of test [13] is T2, cAMP-dependent protein kinase catalytic subunit PRKX (Homo sapiens). As to conditions: at 10 µM.
In test [14] the target is Protein-tyrosine kinase 2-beta (Homo sapiens) (UniProt Q14289). Particulars: at 1 µM.
For test [15] the target is unchanged. As to conditions: at 10 µM.
The target in test [16] is Serine/threonine-protein kinase PLK1 (Homo sapiens) (UniProt P53350). Particulars: at 1 µM.
Test [17] has as its target Serine/threonine-protein kinase PLK3 (Homo sapiens) (UniProt Q9H4B4). Particulars: at 1 µM.
For test [18] the target is unchanged. Particulars: at 10 µM.
For test [19], the target named is Serine/threonine-protein kinase pim-2 (Homo sapiens) (UniProt Q9P1W9). As to conditions: at 10 µM.
The target of test [20] is Serine/threonine-protein kinase pim-3 (Homo sapiens) (UniProt Q86V86). As to conditions: at 1 µM.

Serine/threonine-protein kinase PLK1 (Homo sapiens), sequence (P53350 whole entry): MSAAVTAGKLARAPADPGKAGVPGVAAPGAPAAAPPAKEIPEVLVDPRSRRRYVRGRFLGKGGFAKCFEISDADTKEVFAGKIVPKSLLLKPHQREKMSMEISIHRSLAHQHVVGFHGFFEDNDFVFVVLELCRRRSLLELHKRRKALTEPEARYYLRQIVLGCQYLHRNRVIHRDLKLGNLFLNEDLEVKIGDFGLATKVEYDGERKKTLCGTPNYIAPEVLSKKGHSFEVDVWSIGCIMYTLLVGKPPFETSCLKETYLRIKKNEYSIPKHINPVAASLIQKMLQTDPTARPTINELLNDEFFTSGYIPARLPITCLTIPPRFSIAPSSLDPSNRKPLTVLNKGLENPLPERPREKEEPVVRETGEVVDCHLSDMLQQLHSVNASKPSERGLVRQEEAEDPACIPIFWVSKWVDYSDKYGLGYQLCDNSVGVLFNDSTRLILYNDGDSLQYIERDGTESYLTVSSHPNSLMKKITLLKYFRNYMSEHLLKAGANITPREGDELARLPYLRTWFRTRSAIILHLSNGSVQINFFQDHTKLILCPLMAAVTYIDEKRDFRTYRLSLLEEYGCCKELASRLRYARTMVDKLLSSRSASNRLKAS
Protein-tyrosine kinase 2-beta (Homo sapiens), sequence (Q14289 whole entry, looked up): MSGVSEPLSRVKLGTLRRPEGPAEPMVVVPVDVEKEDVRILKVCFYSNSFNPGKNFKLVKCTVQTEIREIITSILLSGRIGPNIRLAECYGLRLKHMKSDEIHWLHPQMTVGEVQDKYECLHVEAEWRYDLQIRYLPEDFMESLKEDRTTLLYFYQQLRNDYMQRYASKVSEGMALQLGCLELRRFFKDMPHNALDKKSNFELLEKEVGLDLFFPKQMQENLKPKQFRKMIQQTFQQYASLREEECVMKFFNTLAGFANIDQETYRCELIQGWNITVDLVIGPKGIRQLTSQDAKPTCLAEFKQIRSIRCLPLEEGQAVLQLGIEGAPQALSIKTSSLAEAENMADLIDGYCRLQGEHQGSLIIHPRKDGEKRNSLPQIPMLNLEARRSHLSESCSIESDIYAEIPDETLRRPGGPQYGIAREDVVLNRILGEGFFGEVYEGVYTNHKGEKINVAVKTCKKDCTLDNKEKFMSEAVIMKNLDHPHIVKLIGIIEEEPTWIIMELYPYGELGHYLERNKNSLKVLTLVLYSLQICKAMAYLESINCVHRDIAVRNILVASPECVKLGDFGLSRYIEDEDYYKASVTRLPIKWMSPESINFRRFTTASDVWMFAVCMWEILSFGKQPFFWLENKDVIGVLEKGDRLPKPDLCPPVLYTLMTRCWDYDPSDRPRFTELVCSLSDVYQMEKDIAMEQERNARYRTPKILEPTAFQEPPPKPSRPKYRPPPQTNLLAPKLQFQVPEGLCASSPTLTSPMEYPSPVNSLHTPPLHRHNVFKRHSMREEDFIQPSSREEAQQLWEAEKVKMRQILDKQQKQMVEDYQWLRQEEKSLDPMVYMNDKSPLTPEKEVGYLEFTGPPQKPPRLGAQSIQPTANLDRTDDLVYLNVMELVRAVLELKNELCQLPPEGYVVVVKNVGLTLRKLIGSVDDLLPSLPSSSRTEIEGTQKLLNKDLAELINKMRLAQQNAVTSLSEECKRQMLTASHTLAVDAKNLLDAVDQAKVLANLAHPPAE
Serine/threonine-protein kinase PLK3 (Homo sapiens), sequence (Q9H4B4 whole entry, looked up): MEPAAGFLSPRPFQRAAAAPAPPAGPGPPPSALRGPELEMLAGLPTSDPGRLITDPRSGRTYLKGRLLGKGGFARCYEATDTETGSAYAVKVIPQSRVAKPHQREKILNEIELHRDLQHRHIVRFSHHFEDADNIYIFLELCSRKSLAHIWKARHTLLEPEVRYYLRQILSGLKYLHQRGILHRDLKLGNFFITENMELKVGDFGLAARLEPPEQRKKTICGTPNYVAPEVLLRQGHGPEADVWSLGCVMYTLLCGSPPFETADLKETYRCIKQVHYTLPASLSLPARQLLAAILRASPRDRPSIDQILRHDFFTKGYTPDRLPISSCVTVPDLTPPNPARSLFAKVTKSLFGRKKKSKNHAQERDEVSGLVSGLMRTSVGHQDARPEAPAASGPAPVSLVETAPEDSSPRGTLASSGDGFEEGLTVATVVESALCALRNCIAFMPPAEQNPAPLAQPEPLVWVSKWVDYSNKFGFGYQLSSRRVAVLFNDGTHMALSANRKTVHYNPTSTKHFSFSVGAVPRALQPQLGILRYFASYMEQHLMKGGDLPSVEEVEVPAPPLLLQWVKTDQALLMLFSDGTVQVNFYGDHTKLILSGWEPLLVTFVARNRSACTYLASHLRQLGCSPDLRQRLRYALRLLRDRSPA
Serine/threonine-protein kinase pim-2 (Homo sapiens), sequence (Q9P1W9 whole entry, looked up): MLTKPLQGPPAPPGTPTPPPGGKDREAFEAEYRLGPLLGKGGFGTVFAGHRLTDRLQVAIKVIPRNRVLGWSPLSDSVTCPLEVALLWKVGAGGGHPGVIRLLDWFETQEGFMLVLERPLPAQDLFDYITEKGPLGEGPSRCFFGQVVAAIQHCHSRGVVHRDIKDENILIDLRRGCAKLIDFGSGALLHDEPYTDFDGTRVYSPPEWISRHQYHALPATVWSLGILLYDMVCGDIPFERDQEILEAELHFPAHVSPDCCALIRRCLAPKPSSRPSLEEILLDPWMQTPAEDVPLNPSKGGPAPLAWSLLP
Serine/threonine-protein kinase pim-1 (Homo sapiens), sequence (P11309 whole entry, looked up): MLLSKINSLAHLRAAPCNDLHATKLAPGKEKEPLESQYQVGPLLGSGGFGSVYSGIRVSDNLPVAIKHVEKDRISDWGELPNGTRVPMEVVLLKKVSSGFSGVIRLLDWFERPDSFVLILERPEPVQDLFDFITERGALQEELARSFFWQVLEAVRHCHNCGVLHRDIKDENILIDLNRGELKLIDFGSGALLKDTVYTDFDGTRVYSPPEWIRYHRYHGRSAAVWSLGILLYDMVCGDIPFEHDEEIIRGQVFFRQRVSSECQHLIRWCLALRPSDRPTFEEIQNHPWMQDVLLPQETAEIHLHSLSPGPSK
Rho-associated protein kinase 1 (Homo sapiens), sequence (Q13464 2-1354 limits assumed): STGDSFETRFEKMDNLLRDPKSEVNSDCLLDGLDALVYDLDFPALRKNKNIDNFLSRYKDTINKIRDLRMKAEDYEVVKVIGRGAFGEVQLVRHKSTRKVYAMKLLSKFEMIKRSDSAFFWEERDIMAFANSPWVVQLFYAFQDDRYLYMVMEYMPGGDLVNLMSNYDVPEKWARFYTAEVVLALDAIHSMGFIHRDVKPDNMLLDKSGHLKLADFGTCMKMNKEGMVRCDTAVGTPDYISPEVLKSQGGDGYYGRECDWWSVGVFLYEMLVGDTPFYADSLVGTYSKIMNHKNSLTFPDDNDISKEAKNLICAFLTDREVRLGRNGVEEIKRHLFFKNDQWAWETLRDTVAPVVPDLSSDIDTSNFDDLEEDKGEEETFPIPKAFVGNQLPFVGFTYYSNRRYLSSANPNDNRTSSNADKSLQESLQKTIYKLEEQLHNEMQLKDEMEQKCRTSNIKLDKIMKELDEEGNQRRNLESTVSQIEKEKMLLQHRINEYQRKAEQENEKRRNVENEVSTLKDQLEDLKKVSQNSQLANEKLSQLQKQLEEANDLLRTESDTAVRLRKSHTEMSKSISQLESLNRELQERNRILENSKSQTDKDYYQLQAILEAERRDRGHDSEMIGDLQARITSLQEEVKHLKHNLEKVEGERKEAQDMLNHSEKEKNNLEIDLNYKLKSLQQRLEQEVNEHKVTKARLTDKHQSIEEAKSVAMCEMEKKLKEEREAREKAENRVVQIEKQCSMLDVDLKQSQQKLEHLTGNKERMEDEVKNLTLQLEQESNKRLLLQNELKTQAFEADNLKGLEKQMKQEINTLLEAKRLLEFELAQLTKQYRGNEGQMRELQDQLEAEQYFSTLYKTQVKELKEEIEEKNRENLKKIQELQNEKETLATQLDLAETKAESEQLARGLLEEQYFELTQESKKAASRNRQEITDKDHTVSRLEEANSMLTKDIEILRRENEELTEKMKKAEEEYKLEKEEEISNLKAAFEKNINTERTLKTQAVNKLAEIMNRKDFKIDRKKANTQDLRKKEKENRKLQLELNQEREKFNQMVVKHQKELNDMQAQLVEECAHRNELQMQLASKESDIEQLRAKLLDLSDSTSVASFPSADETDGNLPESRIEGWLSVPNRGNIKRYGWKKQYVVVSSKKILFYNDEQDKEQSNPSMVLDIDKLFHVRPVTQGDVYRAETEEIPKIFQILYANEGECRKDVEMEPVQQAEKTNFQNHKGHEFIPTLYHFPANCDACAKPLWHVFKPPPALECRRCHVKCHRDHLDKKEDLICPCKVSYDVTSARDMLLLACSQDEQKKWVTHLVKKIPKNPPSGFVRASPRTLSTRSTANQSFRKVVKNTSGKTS

On to `Nc1nccc(-c2c(-c3ccc(F)cc3)ncn2C2CCNCC2)n1`, for which the residual activity in test [1] came out at 125%; in test [2], 114%; in [3], 75%; in [4], 26%; in [5] it was 120%; in test [6], 43%. The residual activity worked out at 16% in [7], 128% in test [8] and 121% in test [9].

Take `CCN(CC)CCNC(=O)c1c(C)[nH]c(/C=C2\C(=O)Nc3ccc(Cl)cc32)c1C`: the residual activity was 8% in test [1]; 2% in [2]; 75% in [10]; 55% in test [11]; 63% in [12]; 37% in [13]. The residual activity came out at 15% in test [14], 3% in test [15], 62% in test [6] and 27% in [7].

As for `CC(C)[C@H](CO)Nc1nc(Nc2cc(N)cc(Cl)c2)c2ncn(C(C)C)c2n1`, the residual activity was 119% in test [1]; 97% in [2]; 95% in [3]; 86% in test [4]; 50% in test [16]; 9% in test [11]. The residual activity in test [17] was 99% (inactive); in [18] it was 77%; in [13], 88%; in test [14], 59%; in test [15], 7%; in test [6], 85%. Moreover, the residual activity in [7] turned out to be 77%; in test [9], 84%.

For `O=C(O)/C=C/c1cc(Br)c(Br)c(Br)c1Br`, the residual activity in [1] was 109%; in test [2], 63%; in test [3] it was 49%; in [4], 6%; in [5], 28%; in test [19], 1%. The residual activity in test [20] is 78%; in test [10], 39%; in test [16], 73%; in [11], 22%; in test [17] it was 60% (inactive); in test [18], -9%. The residual activity was found to be 68% in test [12]; 76% in test [13]; 100% in test [6]; 83% in test [7]; 98% in [9].

Take `NC(=O)Nc1sc(-c2ccc(F)cc2)cc1C(N)=O`: the residual activity was found to be 105% in test [1]; 69% in test [2]; 95% in [3]; 43% in test [4]; 93% in test [5]; 60% in [19]. The residual activity in test [17] was 88% (inactive); in test [18], 81%; in test [12], 85%; in test [13], 55%; in test [14] it was 56%; in test [15], 10%. Moreover, the residual activity in [6] worked out at 67%; in [7], 29%; in test [9], 101%.

`Cn1c2ccccc2c2c3c(c4c5ccccc5n(CCC#N)c4c21)CNC3=O`: the residual activity in test [1] came to 1%; in test [2] it was 2%; in [3] it was 18%; in test [4], 22%; in test [5], 25%; in test [19], 40%. In addition, the residual activity in test [20] is 58%; in test [11], 66%; in test [12], 19%; in [13] it was 20%; in test [14] it was 4%; in [15], 4%. In addition, the residual activity was 98% in test [8] and 97% in test [9].

For `Nc1ncnc2c1cnn2-c1ccccc1`, the residual activity stood at 97% in test [1]; 90% in test [2]; 126% in [4]; 94% in [19]; 101% in test [20]; 97% in [10]. In addition, the residual activity in test [16] was 100%; in test [11], 86%; in test [17], 93% (inactive); in [18] it was 95%; in [12] it was 94%; in [13], 91%. In addition, the figures for the residual activity in test [15], in test [6] and in test [7] were 97%, 93% and 67%, respectively.

With `COc1cc2ncnc(Nc3cccc(Cl)c3)c2cc1OC`, the residual activity in [1] was found to be 104%; in [2], 107%; in test [3], 62%; in test [4], 48%; in test [5] it was 121%; in test [20], 112%. For the same molecule, the residual activity in test [10] is 101%; in test [16], 112%; in test [17] it was 83% (inactive); in test [12] it was 122%; in [14] it was 117%; in test [15] it was 76%. In addition, the residual activity in [6] came out at 26%; in [7], 16%.

Regarding `COc1cc2nccc(Oc3ccc(NC(=S)NC(=O)c4ccccc4C)cc3)c2cc1OC`, the residual activity in test [1] amounted to 61%; in test [2], 45%; in test [3] it was 102%; in test [4] it was 99%; in [5], 97%; in [20], 89%. Further, the residual activity in [10] was 87%; in [16], 83%; in [11] it was 65%; in [17] it was 80% (inactive); in [18], 89%; in test [12] it was 68%. Besides, the residual activity worked out at 52% in test [13]; 82% in test [14]; 60% in test [15]; 51% in test [6]; 34% in test [7].

For the molecule `O=C1NC(=O)C(c2cn(CCCO)c3ncccc23)=C1c1cnccn1`, the residual activity in test [1] stood at 97%; in [3], 72%; in test [4], 50%; in [5] it was 49%; in test [19], 43%; in test [20], 46%. For the same molecule, the residual activity turned out to be 16% in test [10]; 87% in test [16]; 82% in [11]; 100% in [14]; 79% in [15]; 94% in test [6]. Besides, the residual activity in test [7] was 87%.

As for `COc1ccc(Cl)cc1NC(=O)Nc1cc(C)nc2ccccc12`, the residual activity in test [1] came out at 92%; in test [2] it was 53%; in [3], 87%; in test [4], 97%; in test [20] it was 96%; in [10], 99%. Besides, the residual activity was 95% in test [16]; 82% in test [11]; 96% (inactive) in test [17]; 93% in test [18]; 55% in test [13]; 85% in test [15]. Moreover, the residual activity is 99% in test [6] and 93% in [7].

With `NCCNc1ncc(C(N)=O)c(Nc2cccc(C(F)(F)F)c2)n1`, the residual activity in [1] amounted to 64%; in [2], 22%; in test [3], 82%; in [4] it was 38%; in [19], 60%; in [16], 100%. The residual activity in test [11] was determined as 73%; in test [14], 27%; in test [15], 3%; in [8], 104%; in test [9] it was 103%.

With `O=C1Nc2ccc(Cl)cc2/C1=C/c1cc(Cl)c(O)c(Cl)c1`, the residual activity in test [1] worked out at 94%; in [2], 83%; in test [3], 24%; in test [4] it was 5%; in [5], 17%; in [19], 3%. For the same molecule, the residual activity is 77% in test [20]; 30% in test [10]; 83% in test [16]; 62% in [11]; 94% (inactive) in [17]; 95% in [18]. Moreover, the residual activity in test [12] stood at 59%; in [13], 63%; in test [14], 96%; in test [15] it was 28%; in test [6], 32%; in [7], 25%. The residual activity in test [9] amounted to 121%.

With `O=c1cc(N2CCOCC2)oc2c1ccc1ccccc12`, the residual activity amounted to 90% in test [1]; 89% in [2]; 55% in test [3]; 13% in test [4]; 87% in test [5]; 45% in test [19]. The residual activity in test [20] is 92%; in [10], 55%; in [16], 56%; in test [11], 11%; in [17], 99% (inactive); in test [18], 68%. Also, the residual activity stood at 97% in test [12]; 96% in test [13]; 130% in test [14]; 100% in test [15]; 86% in [6]; 83% in test [7].
